According to paper PMC5540273 (PLoS ONE, 2017):

Tests used:
Settings in all cases: concentration: 1 μM,replicates: in singlicate; n = 1
[1] = test system: JAK1(JH2domain-pseudokinase)
[2] = test system: JAK2(JH1domain-catalytic)
[3] = test system: JAK3(JH1domain-catalytic)
[4] = test system: T1, JNK1
T1 construct: gene MAPK8

[5] = test system: T2, JNK2
T2 construct: gene MAPK9

[6] = test system: T3, JNK3
T3 construct: gene MAPK10

[7] = test system: KIT-autoinhibited
[8] = test system: KIT
[9] = test system: LATS1
[10] = test system: LATS2
[11] = test system: LCK
[12] = test system: LIMK1
[13] = test system: LIMK2
[14] = test system: T4, LKB1
T4 construct: gene STK11

[15] = test system: T5, LOK
T5 construct: gene STK10

[16] = test system: LRRK2
[17] = test system: LTK
[18] = test system: LYN
[19] = test system: T6, LZK
T6 construct: gene MAP3K13

[20] = test system: MAK
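Further: KINOMEscan kinase panel screen.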

| Compound | %Inh [1] [%] | %Inh [2] [%] | %Inh [3] [%] | %Inh [4] [%] | %Inh [5] [%] | %Inh [6] [%] | %Inh [7] [%] | %Inh [8] [%] | %Inh [9] [%] | %Inh [10] [%] | %Inh [11] [%] | %Inh [12] [%] | %Inh [13] [%] | %Inh [14] [%] | %Inh [15] [%] | %Inh [16] [%] | %Inh [17] [%] | %Inh [18] [%] | %Inh [19] [%] | %Inh [20] [%] |
| --- | --- | --- | --- | --- | --- | --- | --- | --- | --- | --- | --- | --- | --- | --- | --- | --- | --- | --- | --- | --- |
| COc1ccc(Nc2nccc(N3CCC(NC(=O)c4cccc(C#N)c4)C3)n2)cc1 (centres unmarked) [GSK1379730] | 0 | 12 | 0 | 15 | 16 | 10 | 0 | 0 | 0 | 0 | 23 | 0 | 0 | 2 | 0 | 31 | 0 | 0 | 0 | 26 |
| Cn1ccc2ncnc(Oc3ccc(NC(=O)Nc4ccnc(C(F)(F)F)c4)c(Cl)c3)c21 | 1 | 0 | 2 | 0 | 0 | 0 | 22 | 99.8 | 11 | 0 | 0 | 16 | 0 | 8 | 94 | 0 | 100 | 6 | 7 | 5 |
| CCn1c(-c2nonc2N)nc2cncc(Br)c21 [SB-738004] | 0 | 34 | 62 | 0 | 0 | 2 | 55 | 32 | 0 | 79 | 0 | 0 | 5 | 19 | 9 | 45 | 0 | 13 | 41 | 28 |
| O=C1NCCc2[nH]c(-c3ccncc3)cc21 | 26 | 73 | 87 | 30 | 24 | 45 | 0 | 14 | 23 | 34 | 9 | 5 | 2 | 0 | 6 | 31 | 0 | 0 | 2 | 21 |
| Cn1ccc2ncnc(Oc3ccc(NC(=O)Nc4cc(C(C)(C)C)on4)c(Cl)c3)c21 | 0 | 8 | 6 | 12 | 48 | 7 | 30 | 100 | 20 | 25 | 98.2 | 13 | 17 | 0 | 99.9 | 3 | 39 | 95.4 | 0 | 0 |
| COc1cccc(CNC(=O)NC2CCN(c3ccnc(Nc4cc(OC)c(OC)c(OC)c4)n3)C2)c1 (centres unmarked) [GSK1379765] | 11 | 89 | 0 | 29 | 9 | 25 | 0 | 60 | 0 | 5 | 34 | 9 | 82 | 0 | 49 | 0 | 78 | 0 | 32 | 31 |
| O=c1[nH]cc(-c2ccc(O)cc2)c2sc(-c3ccncc3)cc12 [GSK1033723] | 0 | 33 | 51 | 0 | 0 | 0 | 0 | 27 | 0 | 24 | 7 | 0 | 23 | 13 | 0 | 0 | 0 | 0 | 4 | 31 |
| Cc1ccc(CC(=O)N2CCc3cc(-c4cn(C)c5ncnc(N)c45)ccc32)cc1 [GSK2634758] | 0 | 0 | 0 | 13 | 12 | 0 | 0 | 98.6 | 0 | 9 | 38 | 0 | 0 | 19 | 87 | 0 | 24 | 23 | 24 | 4 |
| CCNCC(Cc1ccccc1)NC(=O)c1cc(Br)c(-c2ccnc3[nH]ccc23)s1.Cl.Cl (centres unmarked) [GSK1383280] | 0 | 82 | 87 | 33 | 10 | 1 | 0 | 50 | 43 | 82 | 11 | 21 | 23 | 0 | 0 | 0 | 0 | 0 | 0 | 44 |
| CC(C)c1nc(-c2cccc(NS(=O)(=O)c3ccccc3)c2)c(-c2ccnc(Nc3ccc4c(c3)CN(C)CC4)n2)s1 [GSK1649598] | 0 | 20 | 75 | 84 | 87 | 94 | 21 | 99.9 | 6 | 27 | 99.8 | 100 | 100 | 0 | 97.5 | 0 | 5 | 98 | 45 | 53 |
| Cc1cccc(-c2nc(Nc3ccncc3)c3sccc3n2)n1 [GW869641] | 90.2 | 67 | 57 | 46 | 85 | 94.6 | 21 | 22 | 11 | 33 | 20 | 11 | 5 | 0 | 79 | 0 | 35 | 18 | 4 | 0 |
| Cl.Nc1n[nH]c2cc(-c3ccccn3)ccc12 [GSK2189892] | 14 | 31 | 0 | 0 | 0 | 0 | 0 | 4 | 0 | 9 | 12 | 0 | 0 | 12 | 0 | 0 | 0 | 0 | 0 | 29 |
| C[C@@H]1CNc2c(sc3ccc4nc(-c5ccc(O)cc5)ccc4c23)C(=O)N1 | 36 | 53 | 94.6 | 18 | 0 | 6 | 0 | 54 | 17 | 13 | 0 | 4 | 0 | 0 | 19 | 93.5 | 83 | 4 | 0 | 46 |
| Cc1ccc(Nc2ccnc(Nc3ccc4c(c3)CS(=O)(=O)C4)n2)cc1O.Cl [GW579362] | 99.1 | 99.1 | 98.2 | 98.4 | 87 | 95.1 | 41 | 99.8 | 0 | 21 | 97.3 | 35 | 49 | 29 | 83 | 79 | 55 | 84 | 58 | 73 |
| N#Cc1cccc(C(=O)NC2CCN(c3ccnc(Nc4ccc(F)cc4)n3)C2)c1 (centres unmarked) [GSK1379708] | 0 | 16 | 0 | 26 | 34 | 17 | 0 | 9 | 0 | 0 | 22 | 0 | 0 | 0 | 0 | 0 | 0 | 0 | 0 | 18 |
| Nc1nccc(-c2ccc3c(N)n[nH]c3c2)n1 [GSK1034945] | 29 | 17 | 14 | 20 | 10 | 0 | 0 | 6 | 0 | 0 | 0 | 0 | 12 | 4 | 0 | 0 | 8 | 0 | 0 | 81 |
| CC(=O)Nc1ccc(-c2cc3ncnc(SCC(=O)O)c3s2)cc1 | 7 | 0 | 17 | 7 | 0 | 0 | 26 | 79 | 0 | 20 | 1 | 0 | 0 | 0 | 5 | 0 | 0 | 9 | 0 | 52 |
| C[C@@H]1CCN(C(=O)N2CCCC2)C[C@@H]1N(C)c1ncnc2[nH]ccc12 | 31 | 100 | 99.6 | 14 | 8 | 3 | 23 | 0 | 0 | 10 | 41 | 0 | 0 | 0 | 0 | 0 | 100 | 0 | 22 | 14 |
| NC(=O)Nc1sc(-c2ccc(F)cc2)cc1C(N)=O [GW789449] | 100 | 99.1 | 96.1 | 55 | 0 | 20 | 48 | 65 | 2 | 0 | 32 | 3 | 24 | 0 | 22 | 0 | 35 | 0 | 0 | 0 |
